Measurements taken from PubChem BioAssay.
Several values for one entry are separate records, joined by “and”; a condition that tells them apart may be missing. Identical values can stand only once. Inconclusive results are not listed. For some assays here: Results with a measured potency or affinity are listed apart. Activity calls are given as the source filed them. Unless noted, the rule behind the calls is not given here.

How the values were obtained:
[1] = biological target: Calcium-dependent protein kinase 1 (Plasmodium falciparum (isolate 3D7)) (UniProt P62344); test: PfCDPK1 kinase inhibitors, biochemical, TCAMS library (AID 1159585; cut-off not given, nearly all actives have IC50 up to about 0.98 µM;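 note: inhibitors leave more ATP so luminescence rises with inhibition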); details: recombinant PfCDPK1, Kinase-Glo ATP depletion luminescence
Chain of Calcium-dependent protein kinase 1 (Plasmodium falciparum (isolate 3D7)) (P62344 whole entry, looked up): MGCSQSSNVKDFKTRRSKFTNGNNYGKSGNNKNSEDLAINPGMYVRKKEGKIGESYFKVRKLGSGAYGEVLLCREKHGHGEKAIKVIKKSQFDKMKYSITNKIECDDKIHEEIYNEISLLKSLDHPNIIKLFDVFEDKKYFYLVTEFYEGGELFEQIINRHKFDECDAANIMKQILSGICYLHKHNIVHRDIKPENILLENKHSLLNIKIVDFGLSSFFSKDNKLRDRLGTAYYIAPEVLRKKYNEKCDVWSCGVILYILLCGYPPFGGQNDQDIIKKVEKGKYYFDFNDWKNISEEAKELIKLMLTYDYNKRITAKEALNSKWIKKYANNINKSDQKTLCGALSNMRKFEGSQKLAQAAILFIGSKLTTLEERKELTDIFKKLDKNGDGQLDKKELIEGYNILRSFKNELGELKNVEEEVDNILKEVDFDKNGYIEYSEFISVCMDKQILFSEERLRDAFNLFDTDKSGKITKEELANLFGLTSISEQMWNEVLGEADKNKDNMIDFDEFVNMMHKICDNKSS

[2] = biological target: Plasmodium falciparum protein kinase 6 (PK6, PF3D7_1337100) (UniProt Q8IDW1); test: PfPK6 kinase inhibitors, biochemical, TCAMS library (AID 1159586); details: recombinant PfPK6, Kinase-Glo ATP depletion luminescence
Chain of Plasmodium falciparum protein kinase 6 (PK6, PF3D7_1337100) (Q8IDW1 1-305): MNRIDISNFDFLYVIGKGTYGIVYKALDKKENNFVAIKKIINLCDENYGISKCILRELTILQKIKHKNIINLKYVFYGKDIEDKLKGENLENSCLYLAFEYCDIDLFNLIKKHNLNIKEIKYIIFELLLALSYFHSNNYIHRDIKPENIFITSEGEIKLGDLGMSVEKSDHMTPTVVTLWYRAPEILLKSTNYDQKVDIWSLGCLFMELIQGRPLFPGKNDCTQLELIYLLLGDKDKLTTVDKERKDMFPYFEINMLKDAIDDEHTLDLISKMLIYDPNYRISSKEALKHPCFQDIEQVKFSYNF

[3] = biological target: Protein kinase 7 (PK7), Plasmodium falciparum 3D7 (PF3D7_0213400) (UniProt Q7YTF7); test: inhibition of Plasmodium PK7 catalytic activity – biochemical, TCAMS antimalarial set, Kinase-Glo luminescence (AID 1159587); details: recombinant PfPK7, Kinase-Glo ATP depletion luminescence
Chain of Protein kinase 7 (PK7), Plasmodium falciparum 3D7 (PF3D7_0213400) (Q7YTF7 1-343): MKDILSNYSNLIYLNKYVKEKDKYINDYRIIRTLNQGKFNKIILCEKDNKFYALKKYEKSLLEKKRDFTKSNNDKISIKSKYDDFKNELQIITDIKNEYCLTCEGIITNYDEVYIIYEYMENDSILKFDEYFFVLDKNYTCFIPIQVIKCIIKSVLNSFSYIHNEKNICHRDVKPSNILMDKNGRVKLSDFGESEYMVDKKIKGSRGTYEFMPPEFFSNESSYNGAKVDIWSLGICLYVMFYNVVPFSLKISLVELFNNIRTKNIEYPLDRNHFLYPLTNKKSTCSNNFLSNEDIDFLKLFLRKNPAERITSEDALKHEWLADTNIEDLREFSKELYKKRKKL

[4] = biological target: Calcium-dependent protein kinase 4 (Plasmodium falciparum (isolate 3D7)) (UniProt Q8IBS5); test: PfCDPK4 kinase inhibitors, biochemical, TCAMS library (AID 1159588; cut-off not given, nearly all actives have IC50 up to about 0.91 µM); details: recombinant PfCDPK4, Kinase-Glo ATP depletion luminescence
Chain of Calcium-dependent protein kinase 4 (Plasmodium falciparum (isolate 3D7)) (Q8IBS5 whole entry, looked up): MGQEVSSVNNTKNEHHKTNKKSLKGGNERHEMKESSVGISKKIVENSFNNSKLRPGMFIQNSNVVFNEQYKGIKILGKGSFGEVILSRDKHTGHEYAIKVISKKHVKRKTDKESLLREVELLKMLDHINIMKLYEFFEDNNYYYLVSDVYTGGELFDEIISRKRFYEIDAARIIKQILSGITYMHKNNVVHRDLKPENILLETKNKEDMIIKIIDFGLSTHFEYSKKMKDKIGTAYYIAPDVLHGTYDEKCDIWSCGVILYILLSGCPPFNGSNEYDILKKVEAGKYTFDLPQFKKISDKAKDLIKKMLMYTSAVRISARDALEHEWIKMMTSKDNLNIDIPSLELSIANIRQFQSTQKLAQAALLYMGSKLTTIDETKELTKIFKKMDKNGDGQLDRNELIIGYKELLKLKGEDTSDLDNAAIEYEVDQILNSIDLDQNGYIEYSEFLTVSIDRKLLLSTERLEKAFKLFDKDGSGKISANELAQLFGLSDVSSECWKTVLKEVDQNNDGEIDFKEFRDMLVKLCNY

[5] = antimalarial activity against Dd2 strain (AID 2302;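 active = growth inhibition above 50% at the single 2 µM test dose, taken to imply half-maximal potency below 2 µM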;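 note: 0% = DMSO untreated growth and 100% = chloroquine plus artemisinin killed control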); details: P. falciparum Dd2 in RBCs, LDH growth readout, 72 h; at 2 µM; stronger effect = higher value
[6] = human hepatoma cell viability loss – ATP luminescence, cytotoxicity control for P. falciparum antimalarial project, primary screen (AID 2303;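 active = inhibition above 50%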;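 note: 0% = DMSO wells and 100% = digitonin-killed cells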); details: HepG2 viability, 24-48 h, at 10 µM, stronger effect = higher value
[7] = biological target: L-lactate dehydrogenase (Plasmodium falciparum (isolate CDC / Honduras)) (UniProt Q27743); test: PfLDH activity inhibition – cell lysate, 3D7 strain, counter-screen for P. falciparum growth inhibition project (AID 2304);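 note: 0% = vehicle and 100% = reference inhibitor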; details: P. falciparum 3D7 crude extract, LDH APAD/NBT absorbance; at 2 µM; stronger effect = higher value
Chain of L-lactate dehydrogenase (Plasmodium falciparum (isolate CDC / Honduras)) (Q27743 whole entry, looked up): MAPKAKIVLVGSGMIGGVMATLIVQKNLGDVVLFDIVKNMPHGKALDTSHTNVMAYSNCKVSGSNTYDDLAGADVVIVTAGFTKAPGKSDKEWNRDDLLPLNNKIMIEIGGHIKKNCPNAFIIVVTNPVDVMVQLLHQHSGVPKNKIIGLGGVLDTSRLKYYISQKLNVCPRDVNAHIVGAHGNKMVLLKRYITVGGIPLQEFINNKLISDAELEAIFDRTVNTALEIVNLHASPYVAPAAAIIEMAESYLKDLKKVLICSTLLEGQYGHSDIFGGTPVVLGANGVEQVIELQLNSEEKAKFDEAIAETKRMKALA

[8] = inhibition of 3D7 malaria parasite growth – strain 3D7 (AID 2306);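 note: 0% = DMSO wells and 100% = chloroquine plus artemisinin control wells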; details: P. falciparum 3D7 erythrocytic growth, LDH absorbance, 72 h; at 2 µM; stronger effect = higher value
F380Y = test: BK channel mutant inhibitors and activators – cell-based, U2OS BacMam, thallium flux, beta subunits, selectivity assay, profiling panel (AID 1259406;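 active = thallium flux through the channel raised or lowered by more than 3 SD from vehicle-only wells, actives on both sides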;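 note: initial slope of Thallos dye fluorescence rise after thallium is added; log ratio against the mean of 0.3% DMSO vehicle wells on the same plate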); details: U2OS BacMam BK variants, at 30 µM
F380Y/beta1 = test: as above; details: U2OS BacMam BK variants, at 30 µM
F380Y/beta2Delta = test: as above; details: U2OS BacMam BK variants, at 30 µM
F380Y/beta4 = test: as above; details: U2OS BacMam BK variants, at 30 µM
[9] = biological target: Calcium-activated potassium channel subunit alpha-1 (Homo sapiens) + Leucine-rich repeat-containing protein 26 (Homo sapiens) (UniProt Q12791+Q2I0M4); test: as above; details: U2OS BacMam BK variants, F380Y/Slo1WT/gamma1, at 30 µM
Chain of Calcium-activated potassium channel subunit alpha-1 (Homo sapiens) + Leucine-rich repeat-containing protein 26 (Homo sapiens) (Q2I0M4 whole entry, looked up, one chain of several): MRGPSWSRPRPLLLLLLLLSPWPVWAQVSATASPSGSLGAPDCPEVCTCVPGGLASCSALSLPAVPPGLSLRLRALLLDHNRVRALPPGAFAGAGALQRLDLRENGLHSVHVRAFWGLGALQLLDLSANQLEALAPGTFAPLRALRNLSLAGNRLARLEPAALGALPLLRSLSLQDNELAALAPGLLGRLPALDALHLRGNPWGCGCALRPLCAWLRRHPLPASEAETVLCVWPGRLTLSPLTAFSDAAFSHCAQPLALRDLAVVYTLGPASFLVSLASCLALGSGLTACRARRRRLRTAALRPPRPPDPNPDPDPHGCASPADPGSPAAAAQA

R275C = test: as above; details: U2OS BacMam BK variants, at 30 µM
R275C/beta1 = test: as above; details: U2OS BacMam BK variants, at 30 µM
R275C/beta2Delta = test: as above; details: U2OS BacMam BK variants, at 30 µM
R275C/beta4 = test: as above; details: U2OS BacMam BK variants, at 30 µM
R275C/Slo1WT/beta2 = test: as above; details: U2OS BacMam BK variants, at 30 µM
[10] = test system: Aerobactin synthetase IucA (Klebsiella pneumoniae); test: inhibition of K. pneumoniae IucA enzyme – biochemical, Tocris library, absorbance (AID 1345561); details: purified IucA enzyme assay, absorbance (OD) read-out; stronger effect = lower value;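 tested at 8 µM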;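 note: 100% = enzyme without compound and 0% = no enzyme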
[11] = viability loss in pontine glioma line – cell-based, SU-DIPG-XVII, MIPE5.0, CellTiter-Glo, qHTS, dose response (AID 1347060; cut-off not given, nearly all actives have AC50 up to about 26 µM;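 note: cells exposed to compound for 48 hours before viability readout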); details: CellTiter-Glo ATP luminescence
[12] = viability loss in pontine glioma line – cell-based, SU-DIPG-XIII, MIPE4.0, CellTiter-Glo, qHTS, dose response (AID 1347061; cut-off not given, nearly all actives have AC50 up to about 37 µM;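 note: cells exposed to compound for 48 hours before readout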); details: CellTiter-Glo ATP luminescence
[13] = viability loss in pontine glioma line – cell-based, JHH-DIPG-1, MIPE4.0, CellTiter-Glo, qHTS, dose response (AID 1347062; cut-off not given, nearly all actives have AC50 up to about 27 µM;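 note: cells exposed to compound for two days before readout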); details: JHH-DIPG-1 viability, CellTiter-Glo ATP luminescence
[14] = viability loss in pontine glioma line – cell-based, SU-DIPG-IV, MIPE4.0, CellTiter-Glo, qHTS, dose response (AID 1347063; cut-off not given, nearly all actives have AC50 up to about 30 µM;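 note: compound exposure lasted 48 hours before the viability readout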); details: CellTiter-Glo ATP luminescence
[15] = viability loss in pontine glioma line – cell-based, SU-DIPG-XIII, MIPE5.0, CellTiter-Glo, qHTS, dose response (AID 1347064; cut-off not given, nearly all actives have AC50 up to about 23 µM;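 note: cells exposed to compound for 48 hours before the viability read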); details: CellTiter-Glo ATP luminescence
[16] = viability loss in pontine glioma line – cell-based, SU-DIPG-XXV, MIPE5.0, CellTiter-Glo, qHTS, dose response (AID 1347065; cut-off not given, nearly all actives have AC50 up to about 26 µM;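 note: cells exposed to compound for 48 hours before ATP readout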); details: CellTiter-Glo ATP luminescence
[17] = growth inhibition of DIPG cells – cell-based, MIPE4.0 library, CellTiter-Glo luminescence, qHTS (AID 1347066; cut-off not given, nearly all actives have AC50 up to about 30 µM;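 note: cells exposed to compound for 48 hours before readout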); details: SU-DIPG-VI viability, CellTiter-Glo ATP luminescence
[18] = JHH-DIPG-1 glioma cell viability, MIPE5.0 library, CellTiter-Glo luminescence, qHTS (AID 1347067; cut-off not given, nearly all actives have AC50 up to about 26 µM;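 note: cells exposed to compound for 48 hours before readout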); details: JHH-DIPG-1 glioma viability, CellTiter-Glo ATP luminescence
[19] = growth inhibition of DIPG cells – cell-based, MIPE5.0 library, qHTS (AID 1347068; cut-off not given, nearly all actives have IC50 up to about 30 µM;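 note: cells exposed to compound for 48 hours before viability readout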); details: SU-DIPG-XXV viability
[20] = viability loss with induced miR-34 in A549 – imaging, A549 dox-inducible miR-34, nuclei and caspase counts, primary screen (AID 1347080;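 active = compounds whose cell count with miR-34 switched on is under 0.7 times the count with it off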); details: A549 miR-34 inducible, Hoechst nuclei count, 48 h
[21] = MELAS cybrid and Rieske KO viability enhancers – cell-based, MELAS cybrids, Rieske KO mouse fibroblasts, CellTiter-Glo, primary screen (AID 1508586;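 active = mean z-score across replicates of 1.96 or higher in either the MELAS or the Rieske mutant cell line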;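 note: z relative to plate mean and SD of compound and empty wells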); details: low glucose
[22] = galactose survival enhancers in mitochondrial complex I cybrids – cell-based, galactose medium, ATP luminescence, primary screen (AID 1645843;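 active = z-score of at least 1.8 in each of two replicates, scored against plate mean and spread of sample wells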;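 note: positive z means more ATP and so rescue of galactose-driven cybrid death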); details: complex I mutant cybrid cells, 72 h, stronger effect = higher value

O=C(CSc1cccc[n+]1[O-])c1ccc(Cc2ncc(C(F)(F)F)cc2Cl)s1
inactive: outcome [1] | outcome [2] | outcome [3] | outcome [4]

COc1cc(-c2nc(-c3ccc4c(c3)CC/C4=N\O)c(-c3ccncc3)[nH]2)ccc1OCCN1CCCCC1
inactive: outcome [1] | outcome [2] | outcome [3] | outcome [4]

C[C@@H]([C@H](CCCc1ccc(Cl)cc1)C(=O)N[C@H](C(=O)Nc1cccnc1)C(C)(C)C)N(O)C=O
inactive: outcome [1] | outcome [2] | outcome [3] | outcome [4]

CC[C@@H]([C@H](CC(C)C)C(=O)N[C@@H](CCCCNC(=O)OCc1ccccc1)C(=O)Nc1ccccn1)N(O)C=O
inactive: outcome [1] | outcome [2] | outcome [3] | outcome [4]

O=C(N/C=N/c1cc([N+](=O)[O-])c(-c2cccnc2)n1-c1ccc(O)cc1)c1ccccc1
inactive: outcome [1] | outcome [2] | outcome [3] | outcome [4]

Oc1ccc(/C=N/NC(=S)Nc2cccc3ccccc23)c(O)c1
inactive: outcome [1] | outcome [2] | outcome [3] | outcome [4]

CC1CCC(C[C@H](C(=O)N[C@@H](CCC(=O)N2CCCCC2)C(=O)Nc2nccs2)[C@H](C(C)C)N(O)C=O)CC1 (stereo partly drawn)
inactive: outcome [1] | outcome [2] | outcome [3] | outcome [4]

O=C(N/N=C/c1nc2ccccc2[nH]1)c1cccc([N+](=O)[O-])c1
inactive: outcome [1] | outcome [2] | outcome [3] | outcome [4]

O/N=C1\CCc2cc(-c3cc(-c4ccc(OC5CCNCC5)cc4)oc3-c3ccncc3)ccc21
inactive: outcome [1] | outcome [2] | outcome [3] | outcome [4]

COc1ccc(C2=[N+]([O-])c3ccccc3C2=O)cc1
inactive: outcome [1] | outcome [2] | outcome [3] | outcome [4]

CCCCCC(C)C(C)c1cc(O)c2c(c1)OC(C)(C)C=C2c1cc[n+]([O-])cc1 (stereo not drawn)
inactive: outcome [1] | outcome [2] | outcome [3] | outcome [4]

CN(C)c1nc(N/N=C/c2cc(Cl)ccc2O)nc(Nc2ccc(F)cc2)n1
inactive: outcome [1] | outcome [2] | outcome [3] | outcome [4]

c1cc2nc(CCCCCc3nc4ccc(C5=N[C@H]6CCCC[C@H]6N5)cc4[nH]3)[nH]c2cc1C1=N[C@H]2CCCC[C@H]2N1
inactive: outcome [1] | outcome [2] | outcome [3] | outcome [4]

CO[C@H](C)[C@H](NC(=O)[C@@H](CC(C)C)[C@H](CCC(F)(F)F)N(O)C=O)C(=O)Nc1nccs1
inactive: outcome [1] | outcome [2] | outcome [3] | outcome [4]

O/N=C1\CCc2cc(-c3nc(-c4cccc(OCCNCc5ccc(F)cc5)c4)[nH]c3-c3ccncc3)ccc21
inactive: outcome [1] | outcome [2] | outcome [3] | outcome [4]

C/C(=N\O)C1=C(O)C(c2ccccc2)N(c2ccccc2)C1=O (stereo not drawn)
inactive: outcome [1] | outcome [2] | outcome [3] | outcome [4]

COc1cc(/C=C(\C2=NC(=O)CS2)c2nc3cccnc3n2C)ccc1O
inactive: outcome [1] | outcome [2] | outcome [3] | outcome [4]

CCC[C@@H]([C@H](CC1CCCCC1)C(=O)N[C@H](C(=O)Nc1ccccn1)[C@H](C)CC)N(O)C=O
inactive: outcome [1] | outcome [2] | outcome [3] | outcome [4]

O=[N+]([O-])c1ccc(Nc2nc(N/N=C/c3cc(Cl)cc(Cl)c3O)nc(Nc3ccccc3)n2)cc1
inactive: outcome [1] | outcome [2] | outcome [3] | outcome [4]

Cc1cc(C)c2c(c1)/C(=N/O)CCN2
inactive: outcome [1] | outcome [2] | outcome [3] | outcome [4]

Oc1cccc(-c2nc(-c3cccc(I)c3)c(-c3ccc(-c4[nH]c(-c5cccc(O)c5)nc4-c4cccc(I)c4)cc3)[nH]2)c1
inactive: outcome [1] | outcome [2] | outcome [3] | outcome [4]

CCn1c(/C=C/c2cc(Br)ccc2O)nc2ccccc2c1=O
inactive: outcome [1] | outcome [2] | outcome [3] | outcome [4]

O=[N+]([O-])c1ccc(/C=N/O)nc1
inactive: outcome [1] | outcome [2] | outcome [3] | outcome [4]

CCC[C@@H]([C@H](CC1CCCCC1)C(=O)N[C@H](C(=O)Nc1nccc(N)n1)C(C)(C)C)N(O)C=O
inactive: outcome [1] | outcome [2] | outcome [3] | outcome [4]

O=C(Nc1ccc(Oc2ccc(OC(F)(F)F)cc2)cc1)c1ccco1
active: growth inhibition [5] 71% | growth inhibition [8] 90% | log fold change Tl+ flux (F380Y) -0.43 | log fold change Tl+ flux (F380Y/beta1) -0.196 | log fold change Tl+ flux (F380Y/beta2Delta) -0.597 | log fold change Tl+ flux (F380Y/beta4) -0.36 | log fold change Tl+ flux [9] -0.305
inactive: inhibition [6] 5% | inhibition [7] -1% | outcome [1] | outcome [2] | outcome [3] | outcome [4] | log fold change Tl+ flux (R275C) -0.00331 | log fold change Tl+ flux (R275C/beta1) -0.0279 | log fold change Tl+ flux (R275C/beta2Delta) 0.0205 | log fold change Tl+ flux (R275C/beta4) -0.00484 | log fold change Tl+ flux (R275C/Slo1WT/beta2) 0.0301

C=CC[C@@H](C[C@H](O)[C@H](Cc1ccccc1)NC(=O)c1ccc(-n2cccn2)cc1)C(=O)NC1CCCCC1
inactive: outcome [1] | outcome [2] | outcome [3] | outcome [4]

CCc1ccc(OCc2ccccc2C(=O)Nc2ccc3nc(C)cc(N)c3c2)cc1
1.57 and 0.955: fold change ([20]; measured here: relative caspase fold change +Dox/-Dox)
1390 and 202: cell count ([20]; measured here: total cells without miR-34 induction)
1370 and 181: cell count ([20]; measured here: total cells with miR-34 induction, stronger effect = lower value)
inactive: inhibition [7] 0% | outcome [1] | outcome [2] | outcome [3] | outcome [4] | remaining activity [10] 108% | fold change ([20]; stronger effect = lower value, cell number ratio, induced over uninduced) 0.988 and 0.896 | z-score ([21]; MELAS cybrid survival, CellTiter-Glo 48 h, stronger effect = higher value) -0.512 | z-score [22] -0.7
active: growth inhibition [5] 74% | inhibition [6] 98% | growth inhibition [8] 99% | AC50 [11] 9.34 µM | AC50 [12] 11.8 µM | AC50 [13] 3.32 µM | AC50 [14] 3.32 µM | AC50 [15] 7.42 µM | AC50 [16] 8.33 µM | AC50 [17] 8.33 µM | AC50 [18] 5.25 µM | IC50 [19] 9.34 µM
0.826: z-score ([21]; Rieske KO mouse fibroblast survival, CellTiter-Glo 72 h)
